# Records with an inconclusive call do not appear. Calls of active or inactive are those of the source. Calls come from the whole dose curve; as a rule, active = well fitted inhibition curve with a large enough effect; inconclusive = small, poorly fitted or top-dose-only effect; inactive = flat fitted curve, though single readings scatter.
# Target: Calcium and integrin-binding protein 1 (Homo sapiens) (UniProt Q99828)
# Assay: Primary qHTS for Identification of Calcium Integrin Binding Protein 1 (CIB1) Competitor (AID 1508620);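 note: GST tagged CIB1 binding a fluorescein labelled alphaIIb integrin peptide tracer; top concentration of the series differs between compounds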
# Details: CIB1-GST / FITC-alphaIIb peptide fluorescence polarization; series mostly up to 114 µM; activity change, negative = inhibition: at the top concentration
# Outline: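 CIB1-GST (1 uM final) and compound incubated 15 min at room temperature before adding FITC-alphaIIb peptide tracer (100 nM final). Competition for binding read by fluorescence polarization (ex 480, em 540) after another 15 min at room temperature.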
# % is set by controls: 0 for no effect and ±100 for the full control effect.
# Sequence of Calcium and integrin-binding protein 1 (Homo sapiens) (Q99828 whole entry, looked up): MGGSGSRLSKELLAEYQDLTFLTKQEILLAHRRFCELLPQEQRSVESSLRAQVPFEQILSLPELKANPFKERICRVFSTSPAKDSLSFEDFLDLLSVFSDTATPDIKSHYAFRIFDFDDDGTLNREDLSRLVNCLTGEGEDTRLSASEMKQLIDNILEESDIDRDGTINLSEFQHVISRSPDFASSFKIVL
row,Structure (SMILES),"activity change, negative = inhibition"
1,CCNC(=O)c1ccc(-c2ccc3ncnc(NCC4CCCO4)c3c2)o1 (stereo not drawn),-22.6% (inactive)
2,COc1cc(O)c(C(CC(=O)N2C[C@H](C)C[C@H](C)C2)c2ccc3c(c2)OCO3)c(OC)c1 (stereo partly drawn),-0.504% [at 228 µM] (inactive)
3,Cc1ccc(N2C(=O)c3ccccc3C2=O)c(C)c1,6.62% (inactive)
4,O=C1c2ccccc2C(=O)N1Cc1ccccc1,-1.94% (inactive)
5,Cc1cc(C)nc(NC(=S)N2CCN(c3cccc(OC(F)F)c3)CC2)c1,-7.5% (inactive)
6,Cc1nc(CCN(C)c2ncnc3ccc(-c4ccc5c(c4)OCO5)cc23)cs1,-1.78% (inactive)
7,N#Cc1nc(Nc2ccc(F)cc2)nc(NC2CCCC2)n1,-1.93% (inactive)
8,O=C(NC(c1ccco1)c1cc(Cl)c2cccnc2c1O)c1ccc(F)c(F)c1 (stereo not drawn),-6.74% (inactive)
9,COc1cccc(CNc2ncnc3ccc(-c4c(C)noc4C)cc23)c1,2.69% (inactive)
10,O=C(OCC#CCSc1nnc(-c2cccc3ccccc23)s1)c1cccs1,-10.7% (inactive)
11,COc1ccc(-c2ccc3ncnc(NCCc4cnc[nH]4)c3c2)cc1OC,-3.1% (inactive)
12,O=S1(=O)N=C(Oc2cccc(Br)c2)c2ccccc21,-3% (inactive)
13,COc1cccc(-c2nc(SC)nc3sc(C(=O)NC(C)(C)C)c(N)c23)c1,-3.91% (inactive)
14,O=C(O)CN1C(=O)/C(=C/c2ccc(-c3cccc(Cl)c3)o2)SC1=S,58.9% (inactive)
15,N#Cc1ccc(-c2ccc(=O)n(CC(=O)NCCc3ccccc3)n2)cc1,-1.74% (inactive)
16,COc1cc(O)c(C(CC(=O)N2CCCC(C)C2)c2ccc(OC)c(OC)c2)c(OC)c1 (stereo not drawn),3% [at 228 µM] (inactive)
17,COc1cccc(N2C(=O)c3ccccc3C2=O)n1,5.4% (inactive)
18,COc1ccnc(NCc2ccc(O)c3ncccc23)c1,8.74% (inactive)

# From PubChem BioAssay (NCATS)
